The results in this text go back to publication PMC5540273 (PLoS ONE, 2017).
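Also: KINOMEscan kinase panel screen.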

In this assay the test system is GRK1. The conditions noted are these: concentration: 1 μM, replicates: in singlicate; n = 1.
With `Nc1ncnc2c1ncn2-c1ccc(Cl)cc1` [AH2635], the “%Inh” value is 0%.

Regarding `Nc1nc(-c2ccccc2F)c(-c2ccnc3ccccc23)s1` [GW560459], the “%Inh” value was determined as 0%.

With `COc1cc2ncn(-c3cc(OCc4ccc(S(C)(=O)=O)cc4)c(C(N)=O)s3)c2cc1OC` [GW869979], the “%Inh” value worked out at 10%.

As to `CCC(=O)c1c(-c2ccccc2)c2cc(Cl)ccc2c(=O)n1Cc1cc(C(=O)NC2CC2)n(C)n1`, the “%Inh” value amounted to 0%.

As for `Nc1n[nH]c2nnc(-c3ccccc3)c(-c3ccccc3)c12` [GW554060], the “%Inh” value was determined as 0%.

Take `OCCCNc1nccc(-c2c(-c3cccc(C(F)(F)F)c3)nn3cc(C(F)(F)F)ccc23)n1` [GW630813]: the “%Inh” value turned out to be 100%.

`O=C(NCCNc1ccnc(Nc2ccc(F)cc2)n1)Nc1ccc2c(c1)OCO2` [GSK1379882]: the “%Inh” value is on record as 0%.

Regarding `CCC(=O)c1c(-c2ccccc2)c2cc(Cl)ccc2c(=O)n1Cc1cc(S(C)(=O)=O)n(CCC(C)(C)O)n1`, the “%Inh” value is recorded as 8%.

As for `FC(F)(F)c1ccc(-c2ncn(CCCN3CCOCC3)c2-c2ccncc2)cc1` [SB-217780], the “%Inh” value turned out to be 12%.

As to `COC(=O)c1c(-c2ccccc2)c2cc(Br)ccc2c(=O)n1Cc1ccc(S(C)(=O)=O)cc1`, the “%Inh” value was 0%.

On to `CCCNC(=O)Nc1ccc(Oc2ncnc3ccn(C)c23)cc1`, for which the “%Inh” value came out at 24%.

For the compound `CCn1c(-c2ccoc2)nc2cnccc21` [SB-733887], the “%Inh” value came to 0%.

Consider `CCn1c(-c2nonc2N)nc2ccccc21` [SB-693162/GW549034], for which the “%Inh” value is listed as 46%.

`Cc1nc(N(C)[C@H]2CN(C(=O)CC#N)CC[C@H]2C)c2cc[nH]c2n1`: the “%Inh” value is 0%.

As for `CCC(=O)c1c(-c2ccccc2)c2cc(Cl)ccc2c(=O)n1Cc1ccc(C(=O)O)cc1`, the “%Inh” value came out at 0%.

Regarding `COc1ccc(Nc2nccc(N3CCC(NS(=O)(=O)c4ccc(NC(C)=O)cc4)C3)n2)cc1` (stereo not shown) [GSK1379729], the “%Inh” value is 9%.

As for `CCc1nc(-c2cccc(C)c2)c(-c2ccncc2)s1`, the “%Inh” value was 25%.

Consider `COc1cc(Nc2ccnc3ccc(C(F)(F)F)cc23)cc(OC)c1OC` [GW577382], for which the “%Inh” value amounted to 17%.

As for `COc1ccc(-c2cc3c(C)nc(N)nc3n([C@H]3CC[C@H](O)CC3)c2=O)cn1`, the “%Inh” value is recorded as 0%.

For the compound `Cc1ccc(-c2ccc3c(ccc4sc5c(c43)NC[C@@H](C)N=C5N(C)C)n2)cn1`, the “%Inh” value is recorded as 0%.

Regarding `Cc1nnc(-c2ccc(C)c(-c3ccc(C(=O)O)cc3)c2)o1` [GW608005], the “%Inh” value came out at 0%.

In the case of `COC(=O)c1c(-c2ccccc2)c2cc(C)ccc2c(=O)n1Cc1ccccc1`, the “%Inh” value is 0%.

`COc1cccc(C2=C(Nc3cccc(C(=O)O)c3)C(=O)NC2=O)c1` [SB-390770]: the “%Inh” value is given as 14%.

For `Fc1cccc(CSc2nnc(-c3ccc4c(c3)CCO4)o2)c1`, the “%Inh” value was 7%.

Regarding `Cc1cccc(-c2cc(-c3c[nH]nc3-c3ccccn3)ccn2)c1` [GW679395], the “%Inh” value stood at 3%.

Turning to `CN(C)c1cc(-c2ccc3c(N)n[nH]c3c2)nc(N)n1` [GSK2219329], the “%Inh” value was 0%.

For `Cn1c(=O)c(F)c(Nc2ccc(I)cc2F)c2c(=O)n(OC[C@H](O)CO)cnc21`, the “%Inh” value is 9%.

For `Cc1nnc(-c2ccc3ncn(-c4ccc(S(C)=O)cc4)c3c2)o1` (stereo not shown), the “%Inh” value is on record as 11%.

With `CCC(=O)c1c(-c2ccccc2)c2cc(Cl)ccc2c(=O)n1Cc1cc(S(C)(=O)=O)n(CC(N)=O)n1`, the “%Inh” value is recorded as 24%.

Regarding `COc1cccc(-n2cnc3c(N)ncnc32)c1` [SKF-97416], the “%Inh” value is given as 24%.

`CCCC(=O)Nc1n[nH]c2ncc(-c3cccc4ccccc34)cc12` [SB-642057]: the “%Inh” value amounted to 0%.

Consider `CN1C(=O)C(Nc2cc(Cl)c(O)c(Cl)c2)=C(c2ccc(Cl)cc2)C1=O` [SB-404321], for which the “%Inh” value amounted to 0%.

In the case of `Nc1nccc2scc(-c3ccc4c(c3)CCN4C(=O)Cc3ccccc3)c12` [GSK2576924], the “%Inh” value stood at 4%.

On to `CCc1ccc(-c2ccc3c(c2)-c2nn(C)cc2S(=O)(=O)N3C)cc1`, for which the “%Inh” value turned out to be 12%.

`O=C(NCc1cccs1)c1cc(C(=O)c2c(Cl)cccc2Cl)c[nH]1` [GW823670]: the “%Inh” value is recorded as 0%.

In the case of `COC(=O)c1c(-c2ccccc2)c2cc(Br)ccc2c(=O)n1Cc1ccc(NC(=O)CCC(=O)O)cc1`, the “%Inh” value amounted to 0%.

For `COc1ccc(CNC(=O)NC2CCN(c3ccnc(Nc4ccc(F)cc4)n3)C2)cc1` (stereo not shown) [GSK1379706], the “%Inh” value was 5%.
